Reference: PubChem BioAssay (EPA / NIEHS)
Records with an inconclusive call do not appear. Active and inactive are the calls of the source. Rule for the calls, unless noted: active = hit-call score of the fitted dose curve at least 0.9, where 1 is the maximum; inconclusive = response in the unintended direction; inactive = score below 0.9.

What was measured:
[1] = molecular target: human Peroxisome Proliferator-activated Receptor delta (PPARd), PPARD (gene 5467) (UniProt Q03181); assay: ATG_PPARd_TRANS: Attagene TRANS-FACTORIAL HepG2 Assay for human Peroxisome Proliferator-activated Receptor delta (PPARd) (AID 2283002)
In short: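 HepG2 cells transiently transfected with GAL4-UAS multiplexed reporter units driven by exogenous chimeric NR-GAL4 proteins; 24 h compound exposure. Reporter mRNA measured by RT-PCR, 6-FAM primer extension, HpaI digestion and capillary electrophoresis; gain of signal fitted relative to DMSO.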

[2] = molecular target: Peroxisome proliferator-activated receptor gamma (Homo sapiens) (UniProt P37231); assay: ATG_PPARg_TRANS: Attagene TRANS-FACTORIAL HepG2 Assay for human Peroxisome Proliferator-activated Receptor-gamma (PPARg) (AID 2283007)
In short: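 HepG2 cells are transiently transfected with GAL4-UAS reporter units driven by chimeric NR-Gal4 fusions and dosed for 24 h. Reporter mRNA is quantified by RT-PCR, 6-FAM labelling, HpaI digestion and capillary electrophoresis. Induction is scored against DMSO.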

[3] = molecular target: Nuclear receptor subfamily 1 group I member 2 (Homo sapiens) (UniProt O75469); assay: ATG_PXR_TRANS: Attagene TRANS-FACTORIAL HepG2 Assay for human Pregnane X Receptor (PXR) (AID 2283008)
In short: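 HepG2 cells transiently transfected with GAL4-UAS reporter units and PXR-Gal4 chimera, exposed 24 h. Reporter mRNA quantified by RT-PCR, fluorescent labelling, HpaI digestion and capillary electrophoresis; gain of signal vs DMSO.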

[4] = molecular target: human RAR-related Orphan Receptor beta (RORb), RORB (gene 6096) (UniProt Q92753); assay: ATG_RORb_TRANS: Attagene TRANS-FACTORIAL HepG2 Assay for human RAR-related Orphan Receptor beta (RORb) (AID 2283010)
In short: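 Readout is reporter-gene mRNA induction, detected as fluorescence after RT-PCR and capillary electrophoresis, fitted for gain of signal against DMSO controls. Transiently transfected HepG2 liver cells carrying GAL4-UAS reporter constructs were treated for 24 hours.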

[5] = molecular target: human Retinoid X Receptor beta (RXRb), RXRB (gene 6257) (UniProt P28702); assay: ATG_RXRb_TRANS: Attagene TRANS-FACTORIAL HepG2 Assay for human Retinoid X Receptor beta (RXRb) (AID 2283013)
In short: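 Transfect HepG2 with GAL4-UAS multi-reporter constructs (chimeric NR-Gal4, TRANS format); dose compound 24 h; isolate RNA, RT-PCR, FAM primer extension, HpaI digest; quantify by capillary electrophoresis; positive direction vs DMSO.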

[6] = molecular target: human Thyroid Receptor alpha (THRa1), THRA (gene 7067) (UniProt P10827); assay: ATG_THRa1_TRANS: Attagene TRANS-FACTORIAL HepG2 Assay for human Thyroid Receptor alpha (THRa1) (AID 2283014)
In short: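 HepG2 cells transiently transfected with chimeric NR-Gal4 and GAL4-UAS reporter units, dosed 24 h. Reporter mRNA quantified by RT-PCR, fluorescent labeling, HpaI digestion and capillary electrophoresis; gain-of-signal fit versus DMSO.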

[7] = molecular target: Retinoic acid receptor alpha (Homo sapiens) (UniProt P10276); assay: ATG_RARa_TRANS: Attagene TRANS-FACTORIAL HepG2 Assay for human Retinoic Acid Receptor alpha (RARa) (AID 2283005)
In short: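 HepG2 transiently transfected with multiplex GAL4-UAS reporter units including a human RARa–GAL4 chimera; 24 h compound exposure. Reporter mRNA quantified by RT-PCR, 6-FAM labeling and capillary electrophoresis; gain of signal versus DMSO.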

[8] = molecular target: human RAR-related Orphan Receptor gamma (RORg), RORC (gene 6097) (UniProt P51449); assay: ATG_RORg_TRANS: Attagene TRANS-FACTORIAL HepG2 Assay for human RAR-related Orphan Receptor gamma (RORg) (AID 2283011);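 for AC50: potency for induction of reporter transcripts above DMSO so activators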
In short: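 HepG2 cells transiently transfected with GAL4-UAS reporter units and chimeric RORg-Gal4 construct; after 24 h chemical exposure, reporter mRNA measured by RT-PCR with fluorescent capillary electrophoresis, gain of signal fitted against DMSO.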

[9] = molecular target: human Retinoic Acid Receptor beta (RARb), RARB (gene 5915) (UniProt P10826); assay: ATG_RARb_TRANS: Attagene TRANS-FACTORIAL HepG2 Assay for human Retinoic Acid Receptor beta (AID 2283004)
In short: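 HepG2 cells were transiently transfected with GAL4-UAS reporter units that report activity of exogenous chimeric NR-Gal4 proteins, then exposed to compound for 24 h. Reporter mRNA was quantified by RT-PCR with capillary electrophoresis fluorescence, as gain of signal over DMSO.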

[10] = molecular target: human Retinoic Acid Receptor gamma (RARg), RARG (gene 5916) (UniProt P13631); assay: ATG_RARg_TRANS: Attagene TRANS-FACTORIAL HepG2 Assay for human Retinoic Acid Receptor gamma (RARg) (AID 2283009)
In short: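 Transient transfection of HepG2 with multi-reporter constructs, then 24 h chemical treatment. Total RNA isolated, reverse-transcribed, PCR-amplified, fluorescently labelled and resolved by capillary electrophoresis; activity scored as mRNA induction versus DMSO.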

[11] = molecular target: Retinoic acid receptor RXR-alpha (Homo sapiens) (UniProt P19793); assay: ATG_RXRa_TRANS: Attagene TRANS-FACTORIAL HepG2 Assay for human Retinoid X Receptor alpha (RXRa) (AID 2283012)
In short: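 Transient transfection of human HepG2 with multiple GAL4-UAS reporter constructs; 24 h compound exposure; total RNA isolated, reverse-transcribed, PCR-amplified, 6-FAM labelled, HpaI-cut, resolved by capillary electrophoresis. Positive-direction fit versus DMSO.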

[12] = read-out: Intercellular Adhesion Molecule 1 (ICAM1), ICAM1 (gene 3383); assay: BSK_3C_ICAM1: BioMAP Diversity Plus: 3C Assay for Intercellular Adhesion Molecule 1 (ICAM1) Biomarker Activity (AID 2283003; active = hit-call score of the fitted dose curve at least 0.9, where 1 is the maximum; inactive = score below 0.9); conditions: primary human endothelial cells (HUVEC); actives raise or lower the signal
In short: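 ICAM-1 levels measured by ELISA after HUVEC cultures in the 3C system had been dosed for 24 h. Gain or loss of signal relative to DMSO was fitted in both directions.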

[13] = read-out: E-selectin (Homo sapiens) (UniProt P16581); assay: BSK_3C_Eselectin: BioMAP Diversity Plus: 3C Assay for Eselectin Biomarker Activity (AID 2283015; active = hit-call score of the fitted dose curve at least 0.9, where 1 is the maximum; inactive = score below 0.9;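 note: cell surface E-selectin protein quantified by ELISA 24 h after dosing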); conditions: primary human endothelial cells (HUVEC); actives raise or lower the signal
In short: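 Primary human umbilical vein endothelial cells (3C system), read 24 h after compound addition; E-selectin measured by ELISA. Bidirectional curve fitting against DMSO baseline; cytotoxicity by parallel SRB total-protein staining.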

[14] = read-out: Interleukin-1 alpha (IL1a), IL1A (gene 3552); assay: BSK_BE3C_IL1a: BioMAP Diversity Plus: BE3C Assay for Interleukin-1 alpha (IL1a) Biomarker Activity (AID 2283016; active = hit-call score of the fitted dose curve at least 0.9, where 1 is the maximum; inactive = score below 0.9); conditions: primary human bronchial epithelial cells; actives raise or lower the signal
In short: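 BE3C primary human bronchial epithelium; cpd 24 h; IL-1a by ELISA; bidirectional fit vs DMSO; parallel SRB (0.1% SRB, 10% TCA fix, 560 nm) for cytotoxicity.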

[15] = read-out: Monocyte Chemoattractant Protein-1 (MCP1), CCL2 (gene 6347); assay: BSK_3C_MCP1: BioMAP Diversity Plus: 3C Assay for Monocyte Chemoattractant Protein-1 (MCP1) Biomarker Activity (AID 2283017; active = hit-call score of the fitted dose curve at least 0.9, where 1 is the maximum; inactive = score below 0.9); conditions: primary human endothelial cells (HUVEC); actives raise or lower the signal
In short: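 Human umbilical vein endothelial cells (3C system) exposed to chemicals for 24 h; MCP-1 quantified by ELISA against the DMSO baseline with bidirectional fitting, and parallel SRB staining used to assess cytotoxicity.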

[16] = read-out: Monocyte Chemoattractant Protein-1 (MCP1), CCL2 (gene 6347); assay: BSK_4H_MCP1: BioMAP Diversity Plus: 4H Assay for Monocyte Chemoattractant Protein-1 (MCP1) Biomarker Activity (AID 2283018; active = hit-call score of the fitted dose curve at least 0.9, where 1 is the maximum; inactive = score below 0.9); conditions: primary human endothelial cells (HUVEC); actives raise or lower the signal
In short: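 ELISA read-out of MCP-1 from human vascular endothelial primary cells taken at 24 hours after compound exposure. Activity was fitted in both directions relative to DMSO, which served as negative control.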

[17] = read-out: Human Leukocyte Antigen - DR isotype (HLADR), HLA-DRA (gene 3122); assay: BSK_3C_HLADR: BioMAP Diversity Plus: 3C Assay for Human Leukocyte Antigen - DR isotype (HLADR) Biomarker Activity (AID 2283019; active = hit-call score of the fitted dose curve at least 0.9, where 1 is the maximum; inactive = score below 0.9;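 note: ELISA of cell-surface HLA-DR on HUVEC 24 h after dosing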); conditions: primary human endothelial cells (HUVEC); actives raise or lower the signal
In short: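 HUVEC monoculture, HLA-DR measured by ELISA 24 h after chemical dosing. Fitted bidirectionally against DMSO baseline; parallel SRB staining assessed cytotoxicity, with 3C proliferation read by SRB at 48 h.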

[18] = read-out: Interleukin-8 (IL8), CXCL8 (gene 3576); assay: BSK_3C_IL8: BioMAP Diversity Plus: 3C Assay for Interleukin-8 (IL8) Biomarker Activity (AID 2283020; active = hit-call score of the fitted dose curve at least 0.9, where 1 is the maximum; inactive = score below 0.9); conditions: primary human endothelial cells (HUVEC); actives raise or lower the signal
In short: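 ELISA read-out of IL-8 from human umbilical vein endothelium, measured 24 h after chemical dosing. Activity is expressed relative to DMSO negative control, with both increases and decreases fitted.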

Measured: AC50

Chain of Retinoic acid receptor alpha (Homo sapiens) (P10276 whole entry, looked up, the tested form may be a part): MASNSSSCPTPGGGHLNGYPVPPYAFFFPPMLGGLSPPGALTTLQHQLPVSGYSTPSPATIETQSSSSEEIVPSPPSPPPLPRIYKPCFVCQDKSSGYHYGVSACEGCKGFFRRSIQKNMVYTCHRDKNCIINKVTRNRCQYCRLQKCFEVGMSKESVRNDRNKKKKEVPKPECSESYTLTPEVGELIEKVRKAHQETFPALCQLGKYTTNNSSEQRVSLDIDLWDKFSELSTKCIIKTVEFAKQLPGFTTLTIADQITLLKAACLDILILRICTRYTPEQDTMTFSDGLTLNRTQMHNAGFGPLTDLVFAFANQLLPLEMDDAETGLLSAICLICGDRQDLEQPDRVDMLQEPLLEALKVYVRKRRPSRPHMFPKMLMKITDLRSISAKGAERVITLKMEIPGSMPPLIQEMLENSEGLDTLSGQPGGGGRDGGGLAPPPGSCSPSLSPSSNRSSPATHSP
Chain of Peroxisome proliferator-activated receptor gamma (Homo sapiens) (P37231 whole entry, looked up, the tested form may be a part): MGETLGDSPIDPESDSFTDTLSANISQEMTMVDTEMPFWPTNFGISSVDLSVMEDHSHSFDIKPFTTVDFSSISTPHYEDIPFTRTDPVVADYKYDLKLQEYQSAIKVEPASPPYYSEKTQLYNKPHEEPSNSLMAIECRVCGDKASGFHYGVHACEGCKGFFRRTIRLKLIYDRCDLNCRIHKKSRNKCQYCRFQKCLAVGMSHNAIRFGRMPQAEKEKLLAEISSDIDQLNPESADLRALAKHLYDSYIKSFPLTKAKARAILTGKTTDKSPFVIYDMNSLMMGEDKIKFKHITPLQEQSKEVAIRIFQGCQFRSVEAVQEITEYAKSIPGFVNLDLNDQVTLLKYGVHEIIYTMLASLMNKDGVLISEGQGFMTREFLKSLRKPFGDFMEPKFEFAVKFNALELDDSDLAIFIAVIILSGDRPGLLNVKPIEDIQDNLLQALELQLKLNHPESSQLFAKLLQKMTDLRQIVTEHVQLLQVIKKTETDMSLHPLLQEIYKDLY
Chain of human RAR-related Orphan Receptor beta (RORb), RORB (gene 6096) (Q92753 whole entry, looked up, the tested form may be a part): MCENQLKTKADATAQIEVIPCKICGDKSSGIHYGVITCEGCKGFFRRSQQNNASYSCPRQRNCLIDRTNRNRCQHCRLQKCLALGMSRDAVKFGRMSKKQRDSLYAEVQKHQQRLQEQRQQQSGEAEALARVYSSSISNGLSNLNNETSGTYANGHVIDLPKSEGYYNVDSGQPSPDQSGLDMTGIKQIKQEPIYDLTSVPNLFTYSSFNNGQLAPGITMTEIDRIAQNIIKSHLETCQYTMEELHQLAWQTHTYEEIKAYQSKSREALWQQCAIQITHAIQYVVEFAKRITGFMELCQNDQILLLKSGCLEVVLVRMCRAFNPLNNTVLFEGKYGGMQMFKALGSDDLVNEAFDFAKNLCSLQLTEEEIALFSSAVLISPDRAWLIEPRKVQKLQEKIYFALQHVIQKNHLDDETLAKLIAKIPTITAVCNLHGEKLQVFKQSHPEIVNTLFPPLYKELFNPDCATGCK
Chain of human Retinoic Acid Receptor beta (RARb), RARB (gene 5915) (P10826 whole entry, looked up, the tested form may be a part): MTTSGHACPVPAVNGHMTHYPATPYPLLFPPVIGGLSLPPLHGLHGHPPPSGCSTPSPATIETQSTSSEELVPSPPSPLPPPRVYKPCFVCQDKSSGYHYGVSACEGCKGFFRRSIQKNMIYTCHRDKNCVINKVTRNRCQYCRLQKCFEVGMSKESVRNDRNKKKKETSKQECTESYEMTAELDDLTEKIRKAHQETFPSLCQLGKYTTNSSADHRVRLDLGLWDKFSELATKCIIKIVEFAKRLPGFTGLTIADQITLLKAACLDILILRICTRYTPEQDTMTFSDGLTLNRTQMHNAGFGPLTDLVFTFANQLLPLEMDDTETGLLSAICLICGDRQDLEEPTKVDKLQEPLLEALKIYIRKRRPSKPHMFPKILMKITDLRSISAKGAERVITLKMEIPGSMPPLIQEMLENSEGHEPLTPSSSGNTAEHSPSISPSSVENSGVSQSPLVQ
Chain of human RAR-related Orphan Receptor gamma (RORg), RORC (gene 6097) (P51449 whole entry, looked up, the tested form may be a part): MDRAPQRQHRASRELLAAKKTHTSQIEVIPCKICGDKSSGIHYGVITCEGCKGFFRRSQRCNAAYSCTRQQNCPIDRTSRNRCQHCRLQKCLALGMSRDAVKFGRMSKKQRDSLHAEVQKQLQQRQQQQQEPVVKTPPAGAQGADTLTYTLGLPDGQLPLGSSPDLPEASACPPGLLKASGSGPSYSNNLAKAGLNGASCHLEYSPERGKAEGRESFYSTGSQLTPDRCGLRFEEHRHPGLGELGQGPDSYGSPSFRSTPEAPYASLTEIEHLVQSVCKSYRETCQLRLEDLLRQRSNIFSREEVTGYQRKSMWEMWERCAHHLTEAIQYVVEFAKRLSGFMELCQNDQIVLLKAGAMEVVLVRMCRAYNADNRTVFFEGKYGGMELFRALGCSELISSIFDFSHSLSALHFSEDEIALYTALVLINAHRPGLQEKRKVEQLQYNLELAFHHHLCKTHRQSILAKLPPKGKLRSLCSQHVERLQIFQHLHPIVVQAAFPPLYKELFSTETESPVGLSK
Chain of human Retinoic Acid Receptor gamma (RARg), RARG (gene 5916) (P13631 whole entry, looked up): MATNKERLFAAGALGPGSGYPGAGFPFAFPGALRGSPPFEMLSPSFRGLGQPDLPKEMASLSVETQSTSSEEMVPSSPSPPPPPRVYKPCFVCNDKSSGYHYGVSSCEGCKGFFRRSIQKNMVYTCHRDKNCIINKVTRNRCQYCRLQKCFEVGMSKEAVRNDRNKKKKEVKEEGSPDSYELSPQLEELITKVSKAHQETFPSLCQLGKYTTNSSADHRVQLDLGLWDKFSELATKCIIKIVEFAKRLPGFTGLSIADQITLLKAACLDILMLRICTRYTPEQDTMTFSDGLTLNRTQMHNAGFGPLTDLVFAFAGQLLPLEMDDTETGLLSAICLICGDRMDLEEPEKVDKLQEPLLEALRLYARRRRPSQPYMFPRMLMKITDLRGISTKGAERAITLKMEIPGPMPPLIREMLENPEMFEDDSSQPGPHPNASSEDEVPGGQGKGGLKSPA
Chain of human Retinoid X Receptor beta (RXRb), RXRB (gene 6257) (P28702 whole entry, looked up, the tested form may be a part): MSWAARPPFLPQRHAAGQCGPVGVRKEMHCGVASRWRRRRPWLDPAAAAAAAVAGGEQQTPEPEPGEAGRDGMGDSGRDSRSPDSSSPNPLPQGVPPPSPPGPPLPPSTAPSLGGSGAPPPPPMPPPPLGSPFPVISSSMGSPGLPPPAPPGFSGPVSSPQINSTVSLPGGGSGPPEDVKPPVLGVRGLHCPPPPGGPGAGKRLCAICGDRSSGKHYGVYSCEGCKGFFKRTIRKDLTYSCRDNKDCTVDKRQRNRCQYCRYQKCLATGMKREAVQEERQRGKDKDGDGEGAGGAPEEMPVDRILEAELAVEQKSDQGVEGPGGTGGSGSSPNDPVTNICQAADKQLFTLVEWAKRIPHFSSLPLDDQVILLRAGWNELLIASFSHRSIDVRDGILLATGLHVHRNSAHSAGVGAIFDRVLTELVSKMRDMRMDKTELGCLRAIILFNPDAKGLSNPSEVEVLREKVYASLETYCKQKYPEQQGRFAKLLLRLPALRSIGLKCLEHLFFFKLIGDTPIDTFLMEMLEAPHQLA
Chain of Retinoic acid receptor RXR-alpha (Homo sapiens) (P19793 whole entry, looked up, the tested form may be a part): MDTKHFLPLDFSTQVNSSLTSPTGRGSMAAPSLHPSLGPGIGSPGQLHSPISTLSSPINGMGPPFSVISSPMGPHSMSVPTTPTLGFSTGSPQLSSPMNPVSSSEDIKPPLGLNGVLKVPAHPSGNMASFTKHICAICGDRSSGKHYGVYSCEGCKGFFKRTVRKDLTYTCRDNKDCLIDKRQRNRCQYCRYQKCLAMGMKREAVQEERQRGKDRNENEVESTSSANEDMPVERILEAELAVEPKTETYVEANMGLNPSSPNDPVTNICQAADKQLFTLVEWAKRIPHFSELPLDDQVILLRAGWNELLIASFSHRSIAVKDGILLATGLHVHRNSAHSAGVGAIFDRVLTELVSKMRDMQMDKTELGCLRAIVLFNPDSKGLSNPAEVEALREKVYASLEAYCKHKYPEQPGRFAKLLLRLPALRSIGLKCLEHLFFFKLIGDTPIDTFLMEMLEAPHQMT
Chain of human Peroxisome Proliferator-activated Receptor delta (PPARd), PPARD (gene 5467) (Q03181 whole entry, looked up, the tested form may be a part): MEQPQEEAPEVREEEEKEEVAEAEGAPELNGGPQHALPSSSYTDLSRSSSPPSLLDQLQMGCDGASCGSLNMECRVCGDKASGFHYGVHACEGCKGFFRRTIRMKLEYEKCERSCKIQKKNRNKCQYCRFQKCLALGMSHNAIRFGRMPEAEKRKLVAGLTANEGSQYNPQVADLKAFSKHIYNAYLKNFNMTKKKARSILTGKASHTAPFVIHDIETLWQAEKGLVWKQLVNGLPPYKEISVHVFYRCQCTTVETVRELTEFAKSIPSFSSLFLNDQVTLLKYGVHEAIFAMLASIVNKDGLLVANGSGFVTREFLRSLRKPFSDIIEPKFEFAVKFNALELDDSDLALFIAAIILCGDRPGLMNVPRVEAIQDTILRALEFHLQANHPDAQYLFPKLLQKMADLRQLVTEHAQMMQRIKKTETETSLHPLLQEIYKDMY
Chain of Nuclear receptor subfamily 1 group I member 2 (Homo sapiens) (O75469 whole entry, looked up, the tested form may be a part): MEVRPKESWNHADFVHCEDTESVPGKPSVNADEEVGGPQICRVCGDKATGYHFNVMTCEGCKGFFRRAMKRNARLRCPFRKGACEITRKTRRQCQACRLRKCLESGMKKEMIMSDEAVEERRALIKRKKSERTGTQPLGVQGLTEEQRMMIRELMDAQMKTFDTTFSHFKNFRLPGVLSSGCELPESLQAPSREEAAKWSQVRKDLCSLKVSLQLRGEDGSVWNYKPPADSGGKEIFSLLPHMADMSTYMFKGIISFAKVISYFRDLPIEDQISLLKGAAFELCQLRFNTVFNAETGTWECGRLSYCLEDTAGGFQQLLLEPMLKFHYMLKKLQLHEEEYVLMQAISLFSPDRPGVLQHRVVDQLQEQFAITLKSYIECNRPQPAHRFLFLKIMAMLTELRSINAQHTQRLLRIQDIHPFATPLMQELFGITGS

N[C@@H](Cc1cc(I)c(Oc2cc(I)c(O)c(I)c2)c(I)c1)C(=O)O
inactive: [1] | [4]
active: [2] 6.06 µM | [3] 3.79 µM | [5] 69 µM

Oc1ccc2cc(SSc3ccc4cc(O)ccc4c3)ccc2c1
inactive: [1] | [3] | [5] | [6]
active: [2] 5.56 µM

CCCCCc1ccco1
active: [2] 4.11 µM | [3] 2.75 µM
inactive: [1]

O=c1[nH]c(=O)c2cn[nH]c2[nH]1
inactive: [1] | [7] | [2] | [4]

CCCCOCC
inactive: [1] | [7] | [2] | [4] | [8]

ClC(c1ccccc1)(c1ccccc1)c1ccccc1
inactive: [1] | [9] | [10] | [11] | [5]
active: [3] 2.2 µM

CN(C)CCOC(C)(c1ccccc1)c1ccccn1 (configuration not stated)
inactive: [1] | [3] | [10] | [4]

CC(C)C(OC(=O)c1ccccc1)C(C)(C)COC(=O)c1ccccc1 (configuration not stated)
inactive: [1] | [2] | [10] | [11] | [6]
active: [3] 2.45 µM

CCC(Cl)C(Cl)C(Cl)CC(Cl)C(Cl)C(C)Cl (configuration not stated)
active: [2] 22.3 µM | [3] 1.74 µM | [5] 16.4 µM
inactive: [1] | [11] | [6]

COC(C)(C)CCCC(C)CC=O (configuration not stated)
inactive: [1] | [7] | [2] | [3] | [11]

CC(C)(C)C1=CC(=O)C(C(C)(C)C)=CC1=O
active: [2] 50 µM | [3] 5.78 µM | [8] 72 µM | [5] 13.7 µM
inactive: [1] | [11] | [6]

C1=CC2C3C=CC(C3)C2C1 (configuration not stated)
not listed: [1] | [8] | [9]
inactive: all other assays above

CCCC(O)C(O)CO (configuration not stated)
inactive: [1] | [3] | [10] | [4] | [11] | [6]

CCOc1ccc(NC(=O)CC(C)O)cc1 (configuration not stated)
inactive: [9] | [7] | [2] | [3] | [8]

CN1CCOCC1
inactive: [9] | [7] | [10] | [4] | [11]
